CYP2C19 inh – human CYP2C19 inhibition | hit rate 21% among 96,000 | CYP2C19 Supersomes, luciferin-H EGE luminescence, 30 min | inhibition, % at 5 µM | P33261;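 active = CYP2C19 inhibition above a set limit at 5 µM in the primary screen, cut at about 50% in these data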
Target sequence (P33261 whole entry, looked up): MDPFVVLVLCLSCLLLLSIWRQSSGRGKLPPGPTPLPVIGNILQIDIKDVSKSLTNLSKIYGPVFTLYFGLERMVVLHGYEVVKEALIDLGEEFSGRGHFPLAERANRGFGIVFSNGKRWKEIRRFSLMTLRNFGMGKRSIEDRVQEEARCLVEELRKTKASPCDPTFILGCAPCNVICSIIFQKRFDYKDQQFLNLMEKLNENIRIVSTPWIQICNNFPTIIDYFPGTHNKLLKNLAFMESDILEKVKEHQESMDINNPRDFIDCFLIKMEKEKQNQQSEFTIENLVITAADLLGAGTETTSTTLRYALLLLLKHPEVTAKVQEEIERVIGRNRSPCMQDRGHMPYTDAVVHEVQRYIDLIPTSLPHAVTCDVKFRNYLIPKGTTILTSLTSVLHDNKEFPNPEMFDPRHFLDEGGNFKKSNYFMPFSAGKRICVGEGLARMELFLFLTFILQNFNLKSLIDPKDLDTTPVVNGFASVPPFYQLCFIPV
Pyk2 oligo antag – antagonists of human Pyk2 oligomerization; z-score (the deposit names both 25 µM and 10 µM); AID 1347419; Q14289; Q293 cells, Pyk2 FERM NanoBiT luminescence; hits give low values; hit rate 0.83% among 99,000;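 active = Z-score of -3 or lower, scaled per plate to the spread of control and sample wells; inactive = z-score above -3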;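 note: negative z-score means lost luminescence so less FERM oligomerization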
CYP2C9 act – CYP2C9 (human) activation; P11712; recombinant CYP2C9, luciferin-H conversion, luminescence; hits give high values; factor 1 = untreated enzyme, 0 = blocked; activation factor at 5 µM; hit rate 1.4% among 96,000;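 active = activation factor of 2 or more for CYP2C9 at a 5 µM dose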
CYP2C9 inh – human CYP2C9 inhibition; hit rate 20% among 96,000; P11712; AID 777; inhibition, % at 5 µM; CYP2C9 Supersomes, luciferin-H conversion, luminescence;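 active = blocking of liver enzyme CYP2C9 beyond about 50% at 5 µM, limit read from the data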
CYP2C19 activ – cytochrome P450 2C19 (human) activation. P33261. recombinant CYP2C19, luciferin-H EGE luminescence; hits give high values; 0 = fully inhibited enzyme, 1 = untreated enzyme. activation factor at 5 µM. 96,000 tested, under 10 active;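 active = activation factor of at least 2 at 5 µM in the primary screen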
Large screens that a line does not name were inactive. In the library only some 28% were active in any assay of this set; here they are far more common.

S=c1nc(-c2ccccc2)n(CCCn2ccnc2)c2c1CCCC2	none (no result: Pyk2 oligo antag)
CCOc1ccc(NC(=O)CN2CCN(S(=O)(=O)c3ccc(Cl)cc3)CC2)cc1	CYP2C19 inh 80.1
Cc1ccc(C)c(C(=O)c2c(C)nc3sccn23)c1	CYP2C19 inh 95
CCCn1cc(SCC(=O)Nc2ccc3c(c2)OCO3)c2ccccc21	CYP2C19 inh 74, CYP2C9 inh 77 (no result: Pyk2 oligo antag)
CC(C)NC(=O)CSc1nnc(C2CC2)n1-c1ccccc1	none
O=C(COC(=O)C1CCCN1C(=O)c1cccs1)c1ccccc1 (stereo not drawn)	CYP2C19 inh 88
CCOC(=O)N1CCN(C(=O)C2CCCN(S(=O)(=O)c3ccccc3)C2)CC1 (stereo not drawn)	none
COc1ccccc1NC(=O)Cn1ncc2c1-c1ccccc1OC2	none (no result: Pyk2 oligo antag)
CN(Cc1ccccc1)C(=O)[C@H]1CCC(=O)N1Cc1ccco1	none
COc1ccccc1N(C(=O)NCc1ccccc1)C1=NCC(C)S1 (stereo not drawn)	CYP2C9 inh 57 (no result: Pyk2 oligo antag)
CN1C(=O)C2(c3ccccc31)N(C)CC(c1ccccn1)C21SC(=S)N(Cc2ccco2)C1=O (stereo not drawn)	none
COc1ccc(CNC(=O)C(c2ccncc2)N(C(=O)Cc2cccs2)c2ccc(C)cc2)cc1 (stereo not drawn)	CYP2C19 inh 67, CYP2C9 inh 69
CC(NC(=O)Cn1nc(C(F)(F)F)c2c1CCC2)c1ccccc1 (stereo not drawn)	none
CN(Cc1ccccc1)S(=O)(=O)c1ccc(Cl)c(C(=O)NCc2ccc3c(c2)OCO3)c1	none (no result: CYP2C19 inh, CYP2C9 act, CYP2C9 inh, CYP2C19 activ)
COc1ccc(-n2nc(C(=O)NCC(=O)NCc3ccco3)c3ccccc3c2=O)cc1	CYP2C9 inh 62.1
N#Cc1c(N)nc2c(c1-c1ccc3c(c1)OCO3)CCCCCC2	none
COC(=O)c1ccc(N2C(=O)CC(N3CCC(O)(c4ccc(Br)cc4)CC3)C2=O)cc1 (stereo not drawn)	none
CCOC(=O)C(Oc1ccc(=O)[nH]n1)C(C)=O (stereo not drawn)	none
c1ccc(-c2noc(CSc3nnnn3-c3ccccc3)n2)cc1	CYP2C19 inh 63.3, CYP2C9 inh 53.6 (no result: Pyk2 oligo antag)
COc1cc2[nH]c(=S)nc(NCCCOC(C)C)c2cc1OC	none
CC(C)Sc1nc2c(c(=O)n1C)SC(C)C2 (stereo not drawn)	none (no result: Pyk2 oligo antag)
O=C(c1ccco1)N(CC1CCCO1)c1nc(-c2ccccc2)cs1 (stereo not drawn)	CYP2C19 inh 87, CYP2C9 inh 85
Cc1cc(C(=O)NCCCN2CCCC2=O)cs1	none
CCOC(=O)N1CCC(=NNS(=O)(=O)c2cccc([N+](=O)[O-])c2)CC1	none
COc1ccc(-c2cc(C(F)(F)F)n3nc(C(=O)NCCCn4ccnc4)cc3n2)cc1	CYP2C19 inh 83, CYP2C9 inh 98
OCCN(CCO)Cc1csc2ccccc12	none (no result: CYP2C19 inh, CYP2C9 act, CYP2C9 inh, CYP2C19 activ)
COc1ccc(CCn2nnnc2C(CC(C)C)N2CCN(c3ncccn3)CC2)cc1OC (stereo not drawn)	CYP2C9 inh 76
CCCCc1nc(NCC2CCCO2)c(C#N)c2c1COC(C)(C)C2 (stereo not drawn)	none (no result: CYP2C19 inh, CYP2C9 act, CYP2C9 inh, CYP2C19 activ)
Cc1nc2c(Cl)cccc2[nH]1	none
COc1ccc(C(=O)Nc2cccc(/C(C)=N/NC(=O)c3ccc([N+](=O)[O-])cc3)c2)cc1OC	none
Cn1cc(C(=O)N2CCN(C(=O)c3ccco3)CC2)c2c3ccccc3n(C)c2c1=O	none
COc1ccc(-n2ncc3c(NCc4ccco4)ncnc32)cc1	none
COc1ccc(CCNc2oc(-c3ccc(C)cc3)nc2C#N)cc1OC	CYP2C9 inh 50 (no result: Pyk2 oligo antag)
CCc1cc(OCCN2C(=O)NC(C)(C)C2=O)ccc1Cl	CYP2C19 inh 74.3
CCCNS(=O)(=O)c1ccc(CCC(=O)N2CCOCC2)cc1	none
O=C(CN1C(=O)NC2(CCCc3ccccc32)C1=O)NCc1ccco1 (stereo not drawn)	CYP2C9 inh 78.1
Cc1ccc(C)c(N2CCN(Cc3nnnn3C3CCCCC3)CC2)c1	CYP2C19 inh 55.8
CC(=O)Nc1ccc(S(=O)(=O)Nc2nc3ccccc3nc2Nc2ccc3ccccc3c2)cc1	none (no result: CYP2C19 inh, CYP2C9 act, CYP2C9 inh, CYP2C19 activ)
CC(C)C(=O)N1CCN(c2ccccc2N)CC1	none (no result: Pyk2 oligo antag)
CCCn1c(SCC(=O)c2cc(C)c(C)cc2C)n[nH]c1=O	CYP2C9 inh 74
O=C(CCNc1ccc(F)cc1)c1cccc([N+](=O)[O-])c1	CYP2C19 inh 56
O=S(=O)(c1ccc(Cl)cc1)c1cnc(-c2cccnc2)nc1-c1ccccc1	CYP2C19 inh 51.5
Clc1ccc(OCCn2c(-c3ccco3)nc3ccccc32)cc1	CYP2C19 inh 59, CYP2C9 inh 56
NC1=NC(c2ccc(F)cc2)n2c(nc3ccccc32)N1 (stereo not drawn)	CYP2C19 inh 67
Cc1snc(S(=O)(=O)Cc2ccccc2Cl)c1C#N	none
O=C(c1ccc(CS(=O)(=O)c2ccc(Br)cc2)o1)N1CCCCCC1	CYP2C19 inh 80.3 (no result: Pyk2 oligo antag)
Cc1csc2nc(CNS(=O)(=O)c3cccnc3)cn12	none (no result: CYP2C19 inh, CYP2C9 act, CYP2C9 inh, CYP2C19 activ)
CCN(CC)S(=O)(=O)c1ccc(NC(=O)c2ccccn2)cc1	none
CN(C)c1ncc(S(=O)(=O)c2ccc(Cl)cc2)c(-c2ccccc2)n1	CYP2C19 inh 97.0, CYP2C9 inh 60.5
